# Results as given in ChEMBL document CHEMBL3433997, “St. Jude Leishmania screening dataset” (2016).
# What was measured:
# Type in all cases: functional
# [1] = target: Solute carrier family 2, facilitated glucose transporter member 1 (Homo sapiens) (UniProt P11166); experiment: ST_JUDE_LEISH: Cytotoxicity at 2uM final concentration against transgenic Leishmania Mexicana promastigotes LmGLUT1 that are glucose transport deficient and complemented with the human glucose transporter GLUT1. Activity is measured by DNA content using SYBR green in vitro
# [2] = target: Hexose transporter 1 (Plasmodium falciparum) (UniProt O97467); experiment: ST_JUDE_LEISH: Cytotoxicity at 2uM final concentration against transgenic Leishmania Mexicana promastigotes LmPfHT that are glucose transport deficient and complemented with the Plasmodium falciparum hexose transporter. Activity is measured by DNA content using SYBR green in vitro
# [3] = target: Glucose transporter (Leishmania mexicana) (UniProt O61059); experiment: ST_JUDE_LEISH: Cytotoxicity at 2uM final concentration against transgenic Leishmania Mexicana promastigotes LmGT2 that are glucose transport deficient and complemented with the L. Mexicana glucose transporter 2. Activity is measured by DNA content using SYBR green in vitro
# Chain of Solute carrier family 2, facilitated glucose transporter member 1 (Homo sapiens) (P11166 whole entry): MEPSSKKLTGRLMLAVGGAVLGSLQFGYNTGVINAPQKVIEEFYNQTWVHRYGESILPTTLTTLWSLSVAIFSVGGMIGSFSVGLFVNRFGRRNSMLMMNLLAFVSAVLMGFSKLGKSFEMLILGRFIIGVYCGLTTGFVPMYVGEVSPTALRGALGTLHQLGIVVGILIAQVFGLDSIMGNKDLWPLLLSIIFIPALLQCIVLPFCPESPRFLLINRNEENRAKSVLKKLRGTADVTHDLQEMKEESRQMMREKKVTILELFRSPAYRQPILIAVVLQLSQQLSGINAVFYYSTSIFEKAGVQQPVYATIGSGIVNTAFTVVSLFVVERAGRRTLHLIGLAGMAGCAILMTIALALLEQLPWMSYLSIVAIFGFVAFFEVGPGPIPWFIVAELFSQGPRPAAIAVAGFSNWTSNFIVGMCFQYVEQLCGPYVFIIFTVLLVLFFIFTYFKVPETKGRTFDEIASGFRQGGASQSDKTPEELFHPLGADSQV
SMILES,inhibition [1] [%],inhibition [2] [%],inhibition [3] [%]
O=[N+]([O-])c1cccc(CNCC2CCN(Cc3ccc(C(F)(F)F)cc3)CC2)c1,0.44,5.74,6.41
CC(CCc1ccccc1)NCC(O)c1cccc([N+](=O)[O-])c1 (stereo not given),-0.26,-2.9,1.35
N#Cc1ccc(-c2ccc(OCC(O)CN3CCCN(C(=O)C(c4ccc5c(c4)OCO5)N4CCN(C/C=C/c5ccccc5)CC4)CC3)cc2)cc1 (stereo not given),4.32,2.9,2.95
Cc1ccc(NS(=O)(=O)c2ccc(C(C)N3CCC(N4CCCCC4)CC3)cc2)cc1C (stereo not given),-2.42,-0.86,0.73
O=C(NCCN1CCC(c2ccncc2)CC1)c1cccc(Nc2nccc(Nc3ccc(Oc4ccccc4)cc3)n2)c1,-0.12,-0.29,-0.06
Cc1cccc2c(/C=C/C(=O)NC3CCC(CCN4CCc5ccc(C#N)cc5CC4)CC3)c[nH]c12 (stereo not given),10.1,8.44,7.58
CNC(=O)c1cnc(Nc2ccc(OCC(O)CN(C)C)cc2)nc1Nc1cccc([N+](=O)[O-])c1 (stereo not given),3.44,3.59,3.56
CCN(CC)c1cc(C)c2cc(NC(=O)c3cc(=O)c4ccccc4o3)ccc2n1,6.32,6.88,1.71
NC1CCCN(Cc2cccc(-c3ccc(-c4nc5cc(F)ccc5[nH]4)cc3)c2)C1 (stereo not given),3.55,3.14,3.43
CN(CCS(C)(=O)=O)Cc1ccc(-c2ccc3ncnc(Nc4ccc(OCc5cccc(F)c5)c(Cl)c4)c3c2)o1,2.97,0.92,-0.85
Cc1cc(N)c2cc(NC(=O)c3cc(C(F)(F)F)cc(C(F)(F)F)c3)ccc2n1,0.38,1.04,0.8
Nc1ncnc2nc(-c3ccc(F)cc3)cc(-c3ccc(NC(=O)c4ccccc4)cc3)c12,4.74,2.67,2.02
Cc1cc2nc(-c3ccc(/C=C/C(=O)NC4CCN(Cc5ccccc5)CC4)cc3)[nH]c2cc1C,0.58,-0.75,-2.3
Cc1noc(C)c1-c1cccc(CNCc2cccc(-c3ccc(-c4nc5ccccc5[nH]4)s3)c2)c1,8.57,3.74,7.45
Cc1ccc(C2(C)CN(CCCOc3cccc(-c4ccc(C(=O)NC(C)C)cc4)c3)CCO2)cc1 (stereo not given),0.12,4.27,0.85
CN(C)Cc1cccc(-c2cc3c(-c4cnn(C)c4)c(Cl)cnc3[nH]2)c1,95.7,95,94.2
CS(=O)(=O)c1ccc(CCNCc2ccc(-c3ccc(CN(C(=O)c4cccc(C#N)c4)C4CCN(Cc5ccccc5)CC4)cc3)nc2)cc1,5.06,4.14,5.74
N=C(N)c1ccc(C(=O)Nc2cccc(C(=N)N)c2)cc1,-0.57,0.84,-0.81

SMILES,inhibition [1] [%],inhibition [2] [%],inhibition [3] [%]
Nc1cccc(CNCc2ccc(-c3ccc(-c4nc5cc(C(F)(F)F)ccc5[nH]4)s3)cc2)c1,2.29,1.24,0.65
Cc1cccc2nc(-c3cccc(-c4ccc(NC(=O)Nc5cccc(C#N)c5)cc4)c3)[nH]c12,2.14,2.03,-1.2
CC(C)[C@H](NC(=O)c1ccc(O)c(-c2ccc(Cl)c(Cl)c2)c1)C(=O)NCCN1CCOCC1,2.3,4.31,4.06
CN1CCC(N2CCC(Oc3cccc(C(=O)NCCCC4CCCC4)c3)CC2)CC1,10.9,10.4,10.3
COc1ccc(CNCc2ccc(F)cc2)cc1-c1ccc(OC)c(S(=O)(=O)NCCN2CCCC2)c1,5.21,6.27,4.28
OC(CNCc1ccccc1OCc1ccccc1)c1cc(Br)cs1 (stereo not given),3.96,3.38,3.82
CN(C)Cc1ccc(-c2cccc(Nc3nccc(NCC(O)c4ccccc4)n3)c2)cc1 (stereo not given),0.75,1.38,0.25
O=C(Nc1ccc(Cn2ncc(N3CCCNCC3)c(Cl)c2=O)cc1)Nc1ccc(C(F)(F)F)cc1,3.47,4.5,-0.44
CCc1cc(-c2onc(C)c2-c2cc3ccccc3o2)c(O)cc1OC,1.25,-1.2,-0.24
Cc1cc(N2CCOCC2)nc2ccc(NC(=O)c3cccc([N+](=O)[O-])c3)cc12,5.27,4.5,3.77
Cc1cc(C(=O)N(Cc2ccc(-c3ccc(CNCCc4ccc(S(C)(=O)=O)cc4)cn3)cc2)C(C)CN(C)C)ccc1[N+](=O)[O-] (stereo not given),7.26,5.46,6.55
CC(C)C[C@H](NC(=O)c1cc(-c2ccc(C(C)(C)C)cc2)no1)C(=O)O.CC(C)C[C@H](NC(=O)c1conc1-c1ccc(C(C)(C)C)cc1)C(=O)O,1.21,0.89,0.84
O=c1cc(NCCCNC2CCCc3c2ccc2ccccc32)[nH]c2ccccc12 (stereo not given),4.07,4.85,2.74
O=C(Nc1ccc(-c2cccc(-c3nc4cc(F)ccc4[nH]3)c2)cc1)Nc1ccc(F)c(F)c1F,5.34,7.02,6.78
Cc1ccc(-c2ccc3c(c2)C=C(C(=O)NC2CCN(CCNC(=O)c4cccs4)CC2)CCC3)cc1,8.71,2.81,2.25
NCC1(c2nc(-c3ccc(Cl)c(O)c3)c(-c3ccncc3)[nH]2)CCCCC1,3.72,2.75,0.55
O=C(CCCCCNC(=O)c1ccc(O)c(-c2cccc(C(F)(F)F)c2)c1)NCCN1CCCCC1,5.39,4.36,0.5
